Bioassay records from PubChem BioAssay.
Gal4-VP16 FLuc = inhibits Gal4-VP16 luciferase reporter, ROR gamma counter-screen | actives 3.5% (n = 310,000) | Drosophila S2 Gal4-VP16 UAS-luciferase, luminescence, 20 h | Potency, µM (doses to about 53.6 µM), for inactives: top-dose activity, negative = inhibition, hits mostly inhibitors | AID 2546;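 note: Gal4-VP16 expression switched on by copper sulfate through the metallothionein promoter; potency is the fitted concentration of half-maximal effect; % is set by controls: 0 for no effect and ±100 for the full control effect; nearly all actives have a fitted effect of over 50% in size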
RORgamma inh = inhibitors of mouse ROR gamma transcriptional activity. Potency, µM (top dose mostly 53.6 µM), for inactives: at the highest dose activity change, negative = inhibition, most hits filed as inhibitors. P51450. actives 5.4% (n = 310,000). Drosophila S2 Gal4-RORgamma UAS-luciferase reporter, 20 h. AID 2551; note: potency is the fitted concentration of half-maximal effect; % is set by controls: 0 for no effect and ±100 for the full control effect; nearly all actives have a fitted effect of over 60% in size
Target sequence (P51450 whole entry, looked up, the tested form may be a part): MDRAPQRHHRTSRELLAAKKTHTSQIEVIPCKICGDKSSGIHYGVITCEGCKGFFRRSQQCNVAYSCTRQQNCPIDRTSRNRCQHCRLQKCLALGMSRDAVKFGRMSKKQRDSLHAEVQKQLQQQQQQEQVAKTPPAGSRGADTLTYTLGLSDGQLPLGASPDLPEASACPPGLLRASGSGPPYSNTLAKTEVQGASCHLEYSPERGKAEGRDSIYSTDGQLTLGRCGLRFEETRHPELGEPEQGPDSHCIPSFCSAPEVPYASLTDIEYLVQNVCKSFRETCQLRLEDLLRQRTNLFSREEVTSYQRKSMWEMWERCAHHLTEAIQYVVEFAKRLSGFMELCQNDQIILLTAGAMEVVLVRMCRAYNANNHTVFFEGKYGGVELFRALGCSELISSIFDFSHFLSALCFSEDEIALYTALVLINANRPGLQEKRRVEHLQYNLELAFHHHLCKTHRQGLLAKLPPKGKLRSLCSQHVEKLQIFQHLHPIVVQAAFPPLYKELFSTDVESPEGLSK
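A Gal4/UAS one-hybrid system in insect cells: metallothionein-promoter Gal4–ROR gamma fusion plus Photinus luciferase reporter. Copper sulfate 700 uM final, 20 hr ambient incubation, luminescent detection after 10 min with reagent.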
p53 reactivation = re-activators of mutant p53 | Potency, µM (highest dose often 92.2 µM), without a hit: at the top dose activity change, positive = activation, hits mostly activators | H1299 p53-A138V BP100-luciferase reporter, luminescence, 24 h | actives 0.063% (n = 320,000); note: potency is the fitted concentration of half-maximal effect; % of control where 0% means no effect; nearly all actives have a fitted effect of over 45% in size
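p53-null H1299 cells stably carrying temperature-sensitive p53-A138V and a BP100-luciferase reporter were pinned with compounds (4-point, 1:5 series) and held 24 hrs at 37 deg C. Luminescence was read 10 min after detection reagent.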
Giardia killer = Giardia lamblia killing | Giardia lamblia trophozoite viability | activity change, % at 7.66 µM, hits read low | actives 0.15% (n = 340,000); in the data active = activity change below about -80%; inconclusive = between about -30% and that limit;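 note: parasites exposed to compound for two days anaerobically before the ATP read; % is set by controls: 0 for no effect and ±100 for the full control effect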
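Anaerobic 48 hrs incubation at 37 deg C of 100 trophozoites/well with test compounds; ATPLite 1-Step luminescence, 15-30 min RT, reports cellular ATP as viability.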
ELG1 DNA repair = ELG1-dependent DNA repair inhibition; HEK293T ELG1-luciferase reporter, luminescence, 16 h; DNA damage induced by 5-fluorouridine; Potency, µM (series often up to 46.1 µM), for the others: top-dose activity change, negative = inhibition, hits mostly inhibitors; actives 2.3% (n = 330,000); note: potency is the fitted concentration of half-maximal effect; % is set by controls: 0 for no effect and ±100 for the full control effect; nearly all actives have a fitted effect of over 55% in size
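5-Fluorouridine DNA damage + compound/DMSO, 2,000 cells/well, 16 h, 37 °C/5% CO2. ONE-Glo, 30 min RT, luminescence. Readout = decrease in reporter signal.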
BRCA1 expr act = BRCA1 expression activation. actives 1.1% (n = 380,000). MCF7-BRCA1-FFLuc reporter, luminescence, 48 h; response scale: scaled: vehicle 0%, 10 µM genistein 100%. Potency, µM (top dose mostly 46.1 µM), without a hit: at the top dose activation, usual class: activators; note: potency is the fitted concentration of half-maximal effect; nearly all actives have a fitted effect of over 80% in size
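First, MCF7-BRCA1-FFLuc cells (2000/well) attach for 2 h; next, compounds are pin-added and incubated 48 h at 37 °C; finally, luciferase reagent is added and luminescence read after 15 min.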
Starred values were filed as active, the others as inactive; ? = inconclusive; / = no result given; [ ] = another dose, or the depositor's remark. Rows were chosen to be rich in hits. Some 7.6% of all compounds tested hit in one or more screens of this group. Unless noted, calls come from the whole dose curve; as a rule, active = well fitted curve in the direction sought with a large enough effect; inconclusive = small, poorly fitted or top-dose-only effect, or another doubt; inactive = no such curve, though single readings can be large; an effect the other way counts as inactive or inconclusive.

SMILES	Gal4-VP16 FLuc	RORgamma inh	p53 reactivation	Giardia killer	ELG1 DNA repair	BRCA1 expr act
COc1cc(C(c2c(C)[nH][nH]c2=O)c2c(C)[nH][nH]c2=O)ccc1OCc1ccc([N+](=O)[O-])cc1	?	6.3µM*	?	-20	?	3.2µM*
O=C(Cc1cccs1)Nc1ccc(N2CCOCC2)cc1	8%	?	?	-6	?	7.9µM*
NC(=O)c1ccsc1NC(=O)c1nc(-c2ccccc2)n(-c2ccccc2)n1	-2%	-8%	8%	-2	18µM*	-23%
O=C(NN=C1CCCC1)c1[nH]c2ccc(Br)cc2c1-c1ccccc1	?	11µM*	18%	8	?	-93%
CCN1CCN(c2ccc(S(=O)(=O)N3CCCCC3)cc2NC(=O)COc2ccc(Cl)c(C)c2)CC1	-27%	0.1µM*	11%	14	23µM*	-16%
Cc1cc(NC(=O)CS(=O)(=O)c2c[nH]c3ccccc23)no1	0%	9%	-12%	1	11%	-3%
CCCCN(C)C(=O)c1nc2ccccn2c1CN1CCC[C@H]1C(=O)OC	1%	-26%	-2%	-5	-4%	0%
O=c1c2cc(Br)ccc2nc(-c2ccc(Cl)cc2)n1O	0%	28%	17%	2	?	-32%
Cc1ccsc1/C=N/NC(=O)c1ccc2c(c1)OCCO2	-89%	1.4µM*	-1%	34	?	-17%
CC1=NN(C(=O)c2cc(C)nn2C)C(O)(C(F)(F)F)C1 (configuration not stated)	?	11µM*	-13%	-21	3%	-26%
COc1ccc(/C=N/NC(=O)c2cccnc2)cc1O	-1%	13%	/	-8	-19%	-5%
COc1ccc(-c2nc(C#N)c(NCc3ccco3)o2)cc1	-4%	22%	1%	-14	?	8.9µM*
CCOc1ccc(NC(=O)CN(C)C(=O)CN2C(=O)C3CCCCC3C2=O)cc1OCC (configuration not stated)	/	/	-8%	-20	9%	9%
O=C1c2ccccc2CC1Sc1nnc(-c2ccncc2)o1 (configuration not stated)	?	0%	26%	1	-8%	34%
CO/N=C(\c1nonc1N)N1CCN(c2ccc(Cl)cc2[N+](=O)[O-])CC1	6%	34%	-4%	-15	?	-30%
Cc1cccc(C(=O)NCCCNC(=O)c2ccc(C)nc2)c1	-10%	-4%	-1%	?	-5%	0%
N#C/C(=C\c1ccccc1[N+](=O)[O-])C(=O)NCc1ccccc1	?	?	-10%	-28	1.8µM*	0%
Cc1ccc(OCc2csc(N)n2)cc1	-7%	1%	9%	33	?	5µM*
Cc1ccc(-c2nnc3ccc(SCC(=O)N4CCCc5ccccc54)nn23)cc1	-13%	-20%	-2%	-3	18µM*	-31%
O=C(NCCCCCCNC(=O)c1ccccc1O)c1ccccc1O	?	3%	16%	-7	10µM*	-42%
CCC(CO)Oc1cc(NC(=O)c2ccccc2F)c2ncn(C(C)C)c2c1 (configuration not stated)	/	/	-2%	-5	5.2µM*	-45%
COc1cccc(/C=C2\SC(=S)N(CCC(=O)NC3C=CS(=O)(=O)C3)C2=O)c1 (configuration not stated)	0%	-23%	-10%	-1	4.6µM*	-29%
O=C(NNC(=O)c1cccs1)c1ccco1	-9%	-3%	1%	1	27%	31%
Cc1cc(C)nc(N/N=C/c2ccccc2Cl)n1	?	?	2%	-24	?	96%
CCN(CC)c1ccc(/C=N/NC(=S)NCc2ccccc2)c(O)c1	7.1µM*	8.9µM*	10%	-11	?	-57%
SMILES	Gal4-VP16 FLuc	RORgamma inh	p53 reactivation	Giardia killer	ELG1 DNA repair	BRCA1 expr act
COc1cccc(NC(=S)N2CCc3cc(OC)c(OC)cc3C2)c1	-2%	-44%	-2%	-1	-14%	-4%
CCCCCCCCCCCCCC[n+]1ccc(C)cc1	4µM*	?	/	/	/	/
O=C(Nc1cccc(-c2nc3ccccc3s2)c1)c1ccc2c(c1)OCO2	8%	16%	10%	9	-12%	25%
O=C1CN(C(=O)CSc2nnnn2-c2ccc(Cl)cc2)c2ccccc2N1	-3%	3.5µM*	-8%	-20	?	2%
CCN(Cc1ccccc1)S(=O)(=O)c1csc(C(N)=O)c1	9%	-14%	-1%	0	-1%	0%
Cc1ccccc1C(=O)N1CCN(c2ccc(NC(=O)c3ccc([N+](=O)[O-])o3)cc2)CC1	?	-28%	-24%	-91*	?	-89%
N#Cc1ccc(NC(=O)Nc2cccc(C#N)c2)cc1	-6%	26%	1%	5	?	-31%
COCCNC(=S)N1CCC(Cc2ccccc2)CC1	-2%	-30%	0%	5	-12%	-2%
CN(Cc1ccccc1)C(=O)Cn1nnc(-c2ccccc2)c1COc1ccc2ccccc2c1	/	/	/	/	/	-44%
O=C(NCc1ccco1)c1ccc(Cl)c(S(=O)(=O)N2CCc3ccccc32)c1	-29%	?	-6%	-7	?	-65%
C=CCNC(=S)NCc1ccccc1OC	?	11µM*	6%	-27	11%	0%
COc1ccc(/C=N/NC(=O)c2cccnc2)cc1Cn1nc([N+](=O)[O-])c(Br)c1C	1%	-4%	3%	/	?	/
CCCN1C(=O)c2ccccc2NC1c1cc(OC)c(OC)c(OC)c1 (configuration not stated)	-5%	?	23%	1	6%	-36%
CC(C)Oc1cc(NC(=O)CSCC(=O)Nc2cccc(C(F)(F)F)c2)c(Cl)cc1Cl	?	?	-4%	1	5%	-22%
O=C(Nc1ccc(F)cc1)c1nc[nH]c1C(=O)Nc1ccc([N+](=O)[O-])cc1	7.1µM*	5µM*	-1%	0	5%	-18%
CCOC(=O)c1ccc(N2Cc3ccccc3C2)cc1O	1%	33%	21%	-6	?	13µM*
Cc1ccc(O)c(-c2ccnc3cc(-c4ccc(Cl)cc4)nn23)c1	/	/	/	/	/	-8%
Clc1ccc(-c2c[n+](Cc3cccc(Cl)c3)c3n2CCC3)cc1	-9%	?	-5%	7	-17%	-31%
C#CCOc1ccc(/C=C2/C(=O)N(c3cccc(C(=O)O)c3)N=C2C)cc1OC	-4%	27%	16%	1	?	57%
O=C(NC(=O)N1CCN(c2cccc(Cl)c2)CC1)c1ccc(Cl)cc1	?	16µM*	-3%	-1	4%	-44%
